Bioassay records as filed in PubChem.
p97 inhibitor: human p97 ATPase inhibition; hit rate 0.42% among 220,000; AID 1481; inhibition, % at 8 µM; recombinant p97 ATPase, Kinase-Glo ATP luminescence, 3 h; P55072; in the data active means inhibition above about 15%;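 further: 0% = DMSO vehicle and 100% = wells lacking enzyme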
S1P3 antag-1: blocks the human S1P3 receptor | Q99500 | CHO S1P3 NFAT-BLA reporter, FRET fluorescence, antagonist mode | inhibition, % at 4.98 µM | hit rate 0.27% among 170,000 | AID 485;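 active means inhibition above the plate cutoff, the mean inhibition of test wells on that plate plus 3 SD, cut at about 28% in these data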;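 further: cells challenged with S1P at its EC80 of 0.8 µM; blue over green emission ratio from cleaved BLA substrate after 4 h stimulation; 0% = S1P-stimulated wells and 100% = unstimulated DMSO-only wells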
Target sequence (Q99500 whole entry, looked up): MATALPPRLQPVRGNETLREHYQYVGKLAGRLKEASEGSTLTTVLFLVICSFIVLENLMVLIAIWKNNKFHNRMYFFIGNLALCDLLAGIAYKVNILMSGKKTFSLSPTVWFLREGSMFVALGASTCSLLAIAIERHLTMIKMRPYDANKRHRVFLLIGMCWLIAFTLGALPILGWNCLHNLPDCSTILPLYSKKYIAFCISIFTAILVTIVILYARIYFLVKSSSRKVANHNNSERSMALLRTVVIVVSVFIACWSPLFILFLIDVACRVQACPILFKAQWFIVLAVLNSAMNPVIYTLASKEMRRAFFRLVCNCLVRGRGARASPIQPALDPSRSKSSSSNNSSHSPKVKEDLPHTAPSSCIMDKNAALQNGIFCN
G6PDH counter: L. mesenteroides G6PDH inhibition counter-screen. Purified L. mesenteroides G6PDH, diaphorase/resazurin coupled fluorescence, 45 min. hit rate 0.12% among 200,000. inhibition, % at 5 µM. AID 1020; in the data active means inhibition above about 50%
Redox H2O2 prof: compounds producing H2O2 with reducing agent – biochemical, NIH compound library profiling, artefact control for MLSCN library redox annotation, primary screen; hit rate 0.03% among 200,000; DTT-dependent redox cycling H2O2, phenol red/HRP absorbance; 100% = 100 µM peroxide control, 0% = buffer; activation, % at 10 µM; AID 878;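 active means activation of at least 50% relative to the plate's high and low controls in the primary single-dose screen; inactive means activation below 50%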;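 further: compound incubated with DTT at 0.8 mM final as the reducing agent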
TbHK1 inh: blocks Trypanosoma brucei hexokinase 1 activity | recombinant TbHK1, G6PDH-coupled NADH A340 | inhibition, % at 10 µM | hit rate 0.11% among 220,000 | AID 1430;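 active means inhibition of 50% or more in the single-dose primary screen; inactive means inhibition below 50%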
S1P3 antag-2: human S1P3 receptor antagonism, confirmation; shares compounds with S1P3 antag-1; CHO S1P3 NFAT-BLA reporter, FRET, antagonist mode; inhibition, % at 4.98 µM; hit rate 30% among 240;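 active means inhibition above the hit threshold that was computed for the earlier primary screen, cut at about 30% in these data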;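 further: 0% = S1P-stimulated wells and 100% = unstimulated DMSO-only wells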
Redox H2O2 DR: generates H2O2 by DTT-dependent redox cycling, confirmed in dose response. AID 1234. phenol red-HRP absorbance. shares compounds with Redox H2O2 prof. hit rate 40% among 60. EC50, µM;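 active means EC50 under a set limit for hydrogen peroxide production with the reducing agent DTT present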
* = called active by the depositor. The list is not random: actives were taken first. Their share in the collection is about 0.84%.

For CCN(CC)c1ccc(/C=C/c2cc(-c3ccccc3)c3ccccc3n2)cc1 the results were p97 inhibitor -3, S1P3 antag-1 76*, TbHK1 inh -13 and S1P3 antag-2 90*.
COC1=C(N)C(=O)c2nc(-c3nc(C(=O)O)c(C)c(-c4ccc(OC)c(OC)c4O)c3N)ccc2C1=O was read as p97 inhibitor 4, S1P3 antag-1 -7, G6PDH counter 56*, Redox H2O2 prof 132*, TbHK1 inh -6 and Redox H2O2 DR 1.5*.
`Cc1ccc(O)c(-c2cc(-c3ccccc3F)[nH]n2)c1` gave p97 inhibitor 1, G6PDH counter 6, Redox H2O2 prof 0 and TbHK1 inh -2.
CN(C)c1ccc(/C=C/c2ccc3ccccc3n2)cc1 was read as p97 inhibitor -44, S1P3 antag-1 46*, TbHK1 inh -18 and S1P3 antag-2 45*.
For CCN(CC)S(=O)(=O)c1cccc(C(=O)NC(C)C(c2cccs2)N2CCCC2)c1 (configuration not stated) the results were p97 inhibitor 4, S1P3 antag-1 29*, G6PDH counter 3, Redox H2O2 prof -2, TbHK1 inh -6 and S1P3 antag-2 -7.
Screening CCc1ccc(OC2=NS(=O)(=O)c3ccccc32)cc1 returned p97 inhibitor 0, S1P3 antag-1 -13, G6PDH counter -3, Redox H2O2 prof 0 and TbHK1 inh -1.
Screening O=C(N[C@@H](c1ccccc1)[C@@H]1C[C@H]1C(=O)NCc1ccccn1)OCc1ccccc1 returned p97 inhibitor 0, S1P3 antag-1 -18, G6PDH counter 21, Redox H2O2 prof 0 and TbHK1 inh 2.
Screening C=C(C)c1cccc(C(C)(C)NC(=O)NCCCn2ccnc2)c1 returned p97 inhibitor -5, S1P3 antag-1 -12, G6PDH counter -5, Redox H2O2 prof 0 and TbHK1 inh 0.
Screening CCOC(=O)c1sc(NC(=O)c2cc(-c3ccccc3C)nc3ccccc23)c(C#N)c1C returned p97 inhibitor 2, G6PDH counter 2, Redox H2O2 prof 1 and TbHK1 inh -15.
Screening Cc1cc(S(=O)(=O)NCc2cccs2)ccc1-n1cnnn1 returned p97 inhibitor -4, S1P3 antag-1 30*, G6PDH counter 9, Redox H2O2 prof -1, TbHK1 inh 1 and S1P3 antag-2 -5.
`CCN1/C(=C/c2ccc3cc(C)ccc3[n+]2CC)Sc2cc(C)ccc21` gave p97 inhibitor -1, S1P3 antag-1 39*, G6PDH counter -15, Redox H2O2 prof 0, TbHK1 inh 1 and S1P3 antag-2 21.
For Cc1cccc(OCC(O)CN2C(C)(C)CC(O)CC2(C)C)c1 (configuration not stated) the results were p97 inhibitor 0, G6PDH counter 16, Redox H2O2 prof 9 and TbHK1 inh -2.
For O=C1c2cccc3c(N4CCCCC4)ccc(c23)C(=O)N1c1ccccc1O the results were p97 inhibitor 6, S1P3 antag-1 48*, G6PDH counter 9, Redox H2O2 prof -1, TbHK1 inh -6 and S1P3 antag-2 33*.
COc1ccccc1NC(=O)c1ccc(NC(=O)COC(=O)C2CCCO2)cc1 (configuration not stated) was read as p97 inhibitor -3, S1P3 antag-1 30*, G6PDH counter -2, Redox H2O2 prof -3, TbHK1 inh 7 and S1P3 antag-2 -10.
Screening CC1CCN(C(=O)COC(=O)c2ccc(Br)o2)CC1 returned p97 inhibitor 4, G6PDH counter 8, Redox H2O2 prof 0 and TbHK1 inh -1.
Screening COC1=C(c2ccccc2)C(=O)c2ccccc2C1=O returned p97 inhibitor 4, S1P3 antag-1 1, G6PDH counter 46, Redox H2O2 prof 0 and TbHK1 inh -2.
Screening C/C(=N/Nc1ccc(C(=O)O)cc1)c1ccc(O)c(O)c1O returned p97 inhibitor 3, S1P3 antag-1 6, G6PDH counter 25, Redox H2O2 prof 105*, TbHK1 inh 3 and Redox H2O2 DR >50.
N#CC1=C(N)Oc2ccc3ccccc3c2C1c1cccnc1 (configuration not stated) was read as p97 inhibitor 5, S1P3 antag-1 -5, G6PDH counter 2, Redox H2O2 prof 0 and TbHK1 inh 1.
For Nc1c(N)c2ccccc2oc1=O the results were p97 inhibitor -1, G6PDH counter 0, Redox H2O2 prof 0 and TbHK1 inh -15.
`CCCCCCOC(=O)Cc1c(C)nc(N)[nH]c1=O` gave p97 inhibitor 1, S1P3 antag-1 -6 and TbHK1 inh -4.
CCCCN1/C(=C/c2ccc3ccccc3[n+]2CC)Sc2ccccc21 was read as p97 inhibitor 7, S1P3 antag-1 30*, G6PDH counter 10, Redox H2O2 prof -1, TbHK1 inh 3 and S1P3 antag-2 21.
Screening CCCCCCCCCn1c2c(c(=N)c3c1CCC3)CCCC2 returned p97 inhibitor -4, S1P3 antag-1 55*, G6PDH counter 14, Redox H2O2 prof 0, TbHK1 inh 11 and S1P3 antag-2 41*.
O=C(O)CCCN=C1CCCc2ccccc2N1 was read as p97 inhibitor 4, G6PDH counter 1, Redox H2O2 prof -1 and TbHK1 inh 21.
`Cc1ccc2nc(C)c3c(c2c1)COC3` gave p97 inhibitor -4, S1P3 antag-1 30*, G6PDH counter 6, Redox H2O2 prof -1, TbHK1 inh 3 and S1P3 antag-2 -3.
`Cc1ccc(SCCNC(=O)c2ccc(C)c(S(=O)(=O)Nc3ccccc3C)c2)cc1` gave p97 inhibitor 0, G6PDH counter 3, Redox H2O2 prof -4 and TbHK1 inh 12.
For O=C1N/C(=N\S(=O)(=O)Cc2ccccc2)S/C1=C/c1cc([N+](=O)[O-])ccc1O the results were p97 inhibitor 4, S1P3 antag-1 32*, TbHK1 inh -13 and S1P3 antag-2 25.
CCNC1=C(Cl)C(=O)c2ccccc2C1=O was read as p97 inhibitor 1, G6PDH counter 37, Redox H2O2 prof 0 and TbHK1 inh -7.
Screening O=C(NC1CCCC1)c1cc(COc2ccc3ncccc3c2)on1 returned p97 inhibitor 5, S1P3 antag-1 35*, TbHK1 inh -4 and S1P3 antag-2 6.
`COc1ccc(CN(CC2CCC(C(=O)O)CC2)C(=S)Nc2cc(C)ccc2C)cc1` (configuration not stated) gave p97 inhibitor 0, S1P3 antag-1 33*, G6PDH counter 13, Redox H2O2 prof 0, TbHK1 inh -7 and S1P3 antag-2 -16.
`Cn1c(-c2c(N)n(-c3ccccc3)c3nc4ccccc4nc23)nc2ccccc21` gave p97 inhibitor 11, S1P3 antag-1 68*, G6PDH counter 0, Redox H2O2 prof 1, TbHK1 inh -20 and S1P3 antag-2 45*.
